From PubChem BioAssay
Rab9 promoter act: qHTS Assay for Rab9 Promoter Activators. Huh7 Rab9 promoter-luciferase reporter, luminescence, 24 h. Potency, µM (doses to about 9.22 µM), for inactives: at the top dose activation, negative = inhibition, usual class: activators. 2.8% of 320,000 active; further: % of control where 0% means no effect; nearly all actives have a fitted effect of over 60% in size
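Cell-based reporter: Huh7 stable for Rab9 promoter-driven luciferase, plated in reduced-serum medium with 10% FBS at 1500 cells/well, compound-treated 24 h at 37 °C, luminescence read after 10 min reagent.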
ELG1 genotoxic: qHTS screen for small molecules that induce genotoxicity in human embryonic kidney (HEK293T) cells expressing luciferase-tagged ELG1; HEK293T ELG1-luciferase reporter, luminescence, 16 h; Potency, µM (titrated, usually from 46 µM), for the others: at the top dose activity change, positive = activation, hits mostly activators; 1.3% of 330,000 active; AID 504466, 2011; further: % of control where 0% means no effect; nearly all actives have a fitted effect of over 60% in size
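After overnight (16 hr) compound treatment at 37 °C, ELG1-luciferase HEK293T cells were lysed with ONE-Glo; luminescence quantified 30 min later at room temperature.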
ELG1 DNA repair: qHTS screen for small molecules that inhibit ELG1-dependent DNA repair in human embryonic kidney (HEK293T) cells expressing luciferase-tagged ELG1; HEK293T ELG1-luciferase reporter, luminescence, 16 h; DNA damage induced by 5-fluorouridine; Potency, µM (highest dose often 46.1 µM), for inactives: at the top dose activity change, negative = inhibition, actives largely listed as inhibitors; 2.3% of 330,000 active; further: on the % scale 0 is the no-effect control and ±100 the full control effect; nearly all actives have a fitted effect of over 55% in size
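Quantitative HTS, concentration-response format. 2,000 cells/well co-treated with 5-fluorouridine and compound, 16 hr in 5% CO2 at 37 °C; ONE-Glo luminescence read after 30 min.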
FLuc counter: qHTS profiling assay for firefly luciferase inhibitor/activator using purifed enzyme and Km concentrations of substrates (counterscreen for miR-21 project) | 6.9% of 360,000 active | Luciferin 4-monooxygenase (Photinus pyralis), P08659 | Potency, µM (titrated, usually from 57.5 µM), inactives show at the highest dose activity change, negative = inhibition, most hits filed as inhibitors | purified FLuc, Km substrates, luminescence inhibition;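 further: plate controls were vehicle for no effect and reference inhibitor for full effect; nearly all actives have a fitted effect of over 55% in size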
Target sequence (P08659 whole entry, looked up): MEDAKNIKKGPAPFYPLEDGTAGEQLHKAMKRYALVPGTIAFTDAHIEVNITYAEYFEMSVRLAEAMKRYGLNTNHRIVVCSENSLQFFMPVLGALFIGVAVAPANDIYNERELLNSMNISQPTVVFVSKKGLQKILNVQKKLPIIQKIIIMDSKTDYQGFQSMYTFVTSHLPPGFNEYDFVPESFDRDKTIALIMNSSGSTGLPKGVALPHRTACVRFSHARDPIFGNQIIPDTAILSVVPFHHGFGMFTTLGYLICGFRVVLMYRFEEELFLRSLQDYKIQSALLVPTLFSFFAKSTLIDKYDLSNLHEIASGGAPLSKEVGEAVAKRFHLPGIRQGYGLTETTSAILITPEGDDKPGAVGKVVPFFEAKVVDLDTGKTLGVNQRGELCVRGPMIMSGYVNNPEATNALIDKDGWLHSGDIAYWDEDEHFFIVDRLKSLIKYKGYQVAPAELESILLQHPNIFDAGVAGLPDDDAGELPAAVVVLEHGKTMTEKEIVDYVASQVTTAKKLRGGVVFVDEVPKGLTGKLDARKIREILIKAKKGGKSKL
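Purified P. pyralis luciferase, 10 nM final, with Km-level 10 uM D-luciferin and 10 uM ATP in 50 mM Tris acetate pH 7.5, 10 mM Mg acetate, 0.01% Tween-20, 0.05% BSA; 6-point qHTS titration about 60 µM downward; luminescence read.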
NPC1 prom act: qHTS Assay for NPC1 Promoter Activators | Huh7 NPC1 promoter luciferase reporter, 24 h | Potency, µM (highest dose often 9.22 µM), for the others: at the highest dose activation, usual class: activators | 2.4% of 320,000 active; further: % of control where 0% means no effect; nearly all actives have a fitted effect of over 60% in size
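Huh7 reporter cells (NPC1 promoter driving luciferase) are dosed with compound for 24 h at 37 °C, 5% CO2; luciferase detection reagent is then added and luminescence measured after 10 min at ambient temperature.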
SMN2 splice up: qHTS Assay for Enhancers of SMN2 Splice Variant Expression; 2.8% of 210,000 active; AID 1458, 2008; HEK293 SMN2-luciferase splicing reporter, luminescence, 30-36 h; Potency, µM (doses to about 46.1 µM), inactives show top-dose activity change, positive = activation, actives largely listed as activators; further: % of control where 0% means no effect; nearly all actives have a fitted effect of over 55% in size
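HEK293 cells carry an SMN2 minigene-luciferase reporter in which exon 7 inclusion puts luciferase in frame. Cells were seeded at 2000 cells/well, attached for 10-12 hours, then exposed to compounds for 30-36 hours at 37C before ONE-Glo luminescence.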
* = called active by the depositor; ? = inconclusive; . = no result given; [ ] = dose if it differs, or a comment. Compounds with a hit are over-represented: about 9.2% of the library has one in this group of screens. The call rests on the fitted dose curve; in most records, active means well fitted curve in the direction sought with a large enough effect; inconclusive means small, poorly fitted or top-dose-only effect, or another doubt; inactive means no such curve, though single readings can be large; an effect the other way counts as inactive or inconclusive. Potency means the concentration at half of the fitted maximal effect.

SMILES	Rab9 promoter act	ELG1 genotoxic	ELG1 DNA repair	FLuc counter	NPC1 prom act	SMN2 splice up
Cc1cc(NC(=O)CSc2ncc(C(=O)Nc3ccc(C)c(C)c3)c(=O)n2C)no1	.	.	.	-2%	.	.
CCCC(C(=O)O)N1C(=O)/C(=C/c2cccn2C)SC1=S (stereo unspecified)	-4%	1%	8%	1%	0%	-9%
CCCC1CCC(C(=O)Nn2c(C)nc3ccccc3c2=O)CC1 (stereo unspecified)	2%	-1%	?	0%	0%	-21%
COc1cccc2cc(-c3nc4ccccc4o3)c(=O)oc12	5%	21µM*	?	2.7µM*	2%	25%
CCOC(=O)C1CCN(c2c(Nc3ccc4c(c3)OCCO4)c(=O)c2=O)CC1	17%	?	?	21µM*	11%	-9%
CCCn1c(NC(=O)c2ccc(C)cc2)nc2ccccc21	30%	?	?	-15%	19%	?
COc1ccc(/C=C/c2noc(-c3ccccc3O)n2)cc1	27%	?	?	3.8µM*	?	27%
COc1ccc(-c2csc(Nc3ccccc3)[n+]2CC(O)c2ccc([N+](=O)[O-])cc2)cc1 (stereo unspecified)	-5%	-10%	21µM*	1%	6%	.
CC(C)[C@H](NC(=O)NCCc1ccccc1)C(=O)O	0%	0%	?	4%	6%	6%
Cc1cccnc1NC(=O)COc1ccc2c(c1)CCC2	?	9.2µM*	?	17µM*	?	.
O=C(Oc1c(CN2CCOCC2)cc(Cl)c2cccnc12)c1ccccc1	-23%	-17%	23µM*	-1%	-25%	-86%
Cc1ccc(S(=O)(=O)Nc2cccc3ncccc23)cc1	2%	-3%	-5%	5%	2%	.
CCC1CCC(C(=O)NNC(=O)c2cc(-c3ccco3)[nH]n2)CC1 (stereo unspecified)	2%	-9%	2%	-6%	-4%	-2%
Cc1ccc(-c2csc(Cc3nc(-c4cc5ccccc5oc4=O)cs3)n2)cc1	-20%	-3%	4%	1%	-16%	-72%
OC(CNC1CCCC1)COCCOc1ccc(Br)cc1 (stereo unspecified)	-3%	-4%	5%	-1%	1%	.
COCC(C)n1c(C)cc(C(=O)COc2ccc(N(C)S(=O)(=O)c3ccc(NC(C)=O)cc3)cc2)c1C (stereo unspecified)	-6%	-2%	4.1µM*	?	-3%	.
O=C(CCCN1C(=O)/C(=C/c2cccs2)SC1=S)NNC(=O)c1ccncc1	0%	1%	9%	4%	-6%	11%
O=C(Nc1cccc([N+](=O)[O-])c1)c1ccc2nsnc2c1	-1%	-1%	2%	-27%	-1%	.
CC(=O)N1CCN(c2ccc(NC(=S)NC(=O)c3ccc(C)c([N+](=O)[O-])c3)cc2)CC1	0%	-6%	21µM*	1%	-2%	.
O=C1CCC/C=C\C[C@@H](CC(=O)N(CCO)Cc2ccccc2)C(=O)N[C@H](c2ccccc2)CO1	.	0%	6%	.	.	.
COc1ccc(/C=C2\C(=O)ON=C2c2cccc([N+](=O)[O-])c2)cc1	-3%	1%	2%	24µM*	-4%	9%
COc1cc(Cl)c(C)cc1NC(=O)COc1ccccc1[N+](=O)[O-]	?	8%	18%	2%	3.2µM*	14%
O=S(=O)(c1ccc2c(c1)CCC2)N1CCNCC1	1%	0%	2%	-1%	-2%	.
Cc1nc2ccccn2c1C(=O)N/N=C/c1ccc([N+](=O)[O-])o1	-6%	-7%	10µM*	-6%	-9%	-37%
CCN(CC)c1ccc(NC(=O)C2CCCN(S(=O)(=O)c3ccc4c(c3)oc(=O)n4C)C2)c(C)c1 (stereo unspecified)	.	.	.	-11%	.	-3%
SMILES	Rab9 promoter act	ELG1 genotoxic	ELG1 DNA repair	FLuc counter	NPC1 prom act	SMN2 splice up
CCn1c(=O)c2cc(C(=O)N3CCN(C)CC3)sc2c2ccccc21	-2%	-5%	?	1%	-1%	-1%
CC(=O)c1ccc(N2CCN(C(=O)/C=C/c3ccc4ccccc4n3)CC2)cc1	0%	4%	3%	?	-3%	-76%
O=C1CCCN1CCCNc1ncnc2sccc12	10%	-2%	4%	-1%	-8%	-4%
Clc1cc(Cl)c2nc(N3CCOCC3)sc2c1	?	?	?	17µM*	26%	?
O=C(COc1ccccc1)N/N=C/c1ccc2c(c1)OCO2	0%	12%	-8%	?	4%	3%
COc1ccccc1NS(=O)(=O)c1cc(NC(=O)c2cccnc2)ccc1N1CCCCC1	.	-5%	18µM*	.	.	.
Cc1ccccc1C1CCCN(C(=O)c2cc(COc3c(F)cccc3F)on2)C1 (stereo unspecified)	-6%	-6%	0%	0%	-3%	.
Cc1nc(Nc2ccc3c(c2)OCCO3)c2oc3ccccc3c2n1	3%	-3%	-4%	?	14%	-40%
Cc1ccc(C(=O)Nc2cc(Cl)ccc2OC(=O)c2ccc(C)cc2)cc1	4µM*	23%	?	21µM*	?	14µM*
COc1cccc(NC(=O)N2CCCC2C(=O)NCc2ccco2)c1 (stereo unspecified)	-1%	0%	2%	2%	-2%	.
O=C(O)/C=C/C(=O)N(Cc1ccc2c(c1)OCO2)C1CC(=O)N(CCc2ccccc2)C1=O (stereo unspecified)	-2%	3%	-12%	2%	-5%	7%
Cc1ccnc(NC(=S)NC(=O)c2ccco2)c1	2µM*	?	?	12µM*	2µM*	88%
Cc1ccc(NC(=O)CN(C)C(=O)c2cccc(S(=O)(=O)N3CCc4ccccc43)c2)cc1	3%	-7%	-29%	5%	-10%	.
O=C(Nc1nc2c(F)cc(F)cc2s1)C1CC(=O)N(Cc2ccco2)C1 (stereo unspecified)	16%	0%	18%	-20%	14%	.
O=C(NCc1ccco1)c1sc2ccccc2c1Cl	?	?	?	21µM*	26%	?
COc1ccc(N=c2sc3ccccc3n2C)cc1	2.2µM*	8.2µM*	?	6µM*	2.5µM*	?
Cc1noc(C)c1S(=O)(=O)Nc1ccc2c(c1)C(=O)N([C@H](C)CO)C[C@H](C)[C@@H](CN(C)Cc1ccc(C(=O)O)cc1)O2	.	5%	?	.	.	.
Cc1nc(Nc2ccccc2)sc1C(=O)c1ccc(F)cc1	?	15%	?	19µM*	?	.
